Consider 25 compounds from PubChem BioAssay (NCI).

SMILES strings stand for the structures. The panel holds about 83,000 compounds, 20% with a hit somewhere; the sample as a whole holds those more often.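 Plates (96-well) were seeded with cells, treated with compound at one concentration, and incubated for 48 hours before percent growth was determined.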 Unmarked numbers belong to inactive results. Activity calls are given as the source filed them. How the source made its calls: active means growth percent below 10; inactive means the rest.

In this experiment the test system is MDA-MB-468 breast. Kind of experiment: NCI-60 one-dose screen, 48 h (100 = growth as untreated, 0 = no growth, -100 = all killed). The following applies: 10 µM unless noted.
With `COc1ccccc1S(=O)(=O)Nc1ccc2c3c(cc(-c4cnn(C)c4)nc13)C(=O)N2C`, the growth was 23.1%.

With `CCOC(=O)c1ccc2c(c1)[n+](=O)c(C(=O)C1CCCS1)c(C(F)(F)F)n2[O-]` (stereo not given), the growth is -80.5% (active).

In the case of `COc1cc(/C=C/C(=O)c2ccc(NC(=O)CSc3nnc(-c4ccc(Cl)cc4)n3-c3ccccc3)cc2)cc(OC)c1OC`, the growth was 72.9%. As for `Cc1c(C(=O)O)nnn1-c1nccs1`, the figure is 107%; as for `CCCCCCCCCCCCCCCCCCOc1ccccc1CC(=O)NCC[N+](C)(C)C`, 19%; as for `CSc1nnc(C2=CC(=O)c3ccccc3C2=O)n1-c1ccccc1`, 82.6%. In the case of `O=C1c2ccccc2OC=C(c2ccccc2)N1CCCCN1CCCCC1`, the growth was -6.27% (active). As for `CC1(C)CC(=O)c2c(ccc(C(=O)C[C@H](N)CO)c2N)O1`, the growth was 3.17% (active). Then `CC[C@H](Nc1ncnc2nc[nH]c12)c1nc2cccc(NCc3ccc(C(=O)NO)nc3)c2c(=O)n1-c1ccccc1`, with 11.1%. As for `O=C(N/N=C/c1ccc(Cl)cc1)c1[nH]c2ccc(Cl)cc2c1-c1ccccc1`, the figure is 33.7%; as for `Nc1c(C(=O)Nc2ccncc2)sc2nc3c(cc12)CCCCCC3`, 87.8%; as for `Fc1ccc(-c2nc(Nc3ccc(-c4nc5ccccc5[nH]4)cc3)nc(N3CCOCC3)n2)cc1`, -84% (active).

For `C=CCn1c(SCC(=O)Nc2ccc(C(=O)/C=C/c3ccc(C)cc3)cc2)nnc1-c1c[nH]c2ccccc12`, the growth was 85.3%. Then `CC(C)(C)[Si](C)(C)OC1[C@@H](O[Si](C)(C)C(C)(C)C)[C@@H](CNC(=O)NC(=O)C(F)(F)F)O[C@H]1n1cnc2c(NC(=O)Nc3ccccc3)ncnc21` (stereo not given in full), with 102%.

For `CN1C2CCC1/C(=C\c1ccc(Cl)cc1)C1=C2[C@@H](c2ccc(Cl)cc2)C(C#N)=C(N)O1` (stereo not given in full), the growth was 77.9%. As to `Cc1nc2sc(C(=O)Nc3cccc(Br)c3C)c(N)c2cc1C(O)c1ccccc1` (stereo not given), the growth was 17.9%. As for `COc1ccc(C2=C(Br)C(=O)c3nc(C)ccc3C2=O)cc1`, the figure is 87.1%. Take `C=C(C)[C@@H]1CC[C@]2(C(=O)O)CC[C@]3(C)[C@H](CC[C@@H]4[C@@]5(C)C[C@@H](CC#Cc6ccccc6C)C(=O)C(C)(C)[C@@H]5CC[C@]43C)[C@@H]12`: the growth was 17.2%. As for `O=C(Cn1ccnc1)Nc1ccc(-c2nc3ccccc3s2)cc1`, the figure is 0.748% (active); as for `CC1=NN(c2cccc(Cl)c2)C(=O)/C1=C\c1cn(CC(O)CN2CCCCC2)c2ccccc12` (stereo not given), 23.7%. As for `CCCCCCCC/C=C\CCCCCCCCOc1ccc(CC(=O)NCC[N+]2(C)CCOCC2)cc1`, the figure is 43.9%.

On to `COC(=O)C1CN(S(=O)(=O)/N=C2\NC(=O)NC2=C(Cl)Cl)C1`, for which the growth was 72.5%. As for `COc1cc2ncnc(Oc3ccc(NC(=O)Nc4ccc(C5(C#N)CCCC5)cc4)c4ccccc34)c2cc1OC`, the figure is 38.2%; as for `CCCCCCCCCCCCCCCCCC1OCC(COC(=O)O[C@]2(CC)C(=O)OCc3c2cc2n(c3=O)Cc3cc4ccccc4nc3-2)O1` (stereo not given in full), 69.9%; as for `CN1CCN(c2ccc(-c3cc4c(Nc5ccc(F)c(Cl)c5)ncnn4c3)cn2)CC1`, 70.1%.
